According to PubChem BioAssay (EPA / NIEHS):
Where a structure was tested more than once in an assay, its records may differ in their call. The source made the active and inactive calls. The calls were made as follows: active = hit-call score of the fitted dose curve at least 0.9, where 1 is the maximum; inactive = score below 0.9.

read-out: Macrophage colony-stimulating factor (MCSF), CSF1 (gene 1435); experiment: BSK_LPS_MCSF: BioMAP Diversity Plus: LPS Assay for Macrophage colony-stimulating factor (MCSF) Biomarker Activity (AID 2283083); details: primary human HUVEC with PBMC; actives raise or lower the signal
Experimental: BSK_LPS is a cell-based, multiplexed-readout assay that uses umbilical vein endothelium and peripheral blood mononuclear cells, a human vascular primary cell co-culture, with measurements taken at 24 hours after chemical dosing in a 96-well plate.BSK_LPS_MCSF is an assay component measured in the BSK_LPS assay. It measures M-CSF antibody related to regulation of gene expression using ELISA technology.Data from the assay component BSK_LPS_MCSF was analyzed into 1 assay endpoint. This assay endpoint, BSK_LPS_MCSF, was analyzed with bidirectional fitting relative to DMSO as the negative control and baseline of activity. Using a type of binding reporter, gain or loss-of-signal activity can be used to understand changes in the signaling as they relate to the gene CSF1. Furthermore, this assay endpoint can be referred to as a primary readout, because this assay has produced multiple assay endpoints where this one serves a signaling function. To generalize the intended target to other relatable targets, this assay endpoint is annotated to the cytokine intended target family, where the subfamily is colony stimulating factor.
The levels of cell surface (or secreted, indicated by the prefix "s") biomarker endpoints were measured by ELISA. Overt cytotoxicity to cells in confluent adherent cultures (all systems other than the BT system) was assessed by measuring total protein levels using sulforhodamine B (SRB) staining in parallel cultures at the time of biomarker measurements, indicated as SRB endpoints. For proliferation assays for adherent cell types, individual cell types are cultured at sub-confluence and relative cell numbers quantified by SRB staining at time points optimized for each system (48 h: 3C and CASM3C systems; 72 h: BT and HDF3CGF systems; 96 h: SAg system). SRB was performed by staining cells with 0.1% SRB after fixation with 10% TCA and reading wells at 560 nm.Viability and proliferation of PBMC (T cells) was quantified by Alamar Blue reduction for the SAg and BT systems. For PBMC viability (referred to as PBMC Cytotoxicity within the assay endpoint names), cells were plated (75,000/well in a 96-well plate) and then chemical samples added for 1 h before addition of activators, SEB and TSST-1 (20 ng/mL final concentration each). Cells were incubated for 90 h. Then, Alamar Blue (20 uL/well) (Invitrogen, Cat DAL1100) was added for 6 h, and the plates were read with a fluorescence microplate reader at 546/580 nm (excitation/emission). For PBMC proliferation, cells were plated and activated as above but incubated for only 16 h prior to addition of Alamar Blue. Plates were read after 6 h.

Compound	outcome	AC50
O=[N+]([O-])c1ccc2c3c(cccc13)CC2	inactive	–
CC(C)c1ccc(CO)cc1	inactive	–
O=Cc1cccc(Oc2ccccc2)c1	inactive	–
CCC(=O)C(CC(C)N(C)C)(c1ccccc1)c1ccccc1 (stereo not given)	inactive	–
O=C(O)C(Cl)(Cl)Cl	inactive	–
COC(=O)c1sccc1S(=O)(=O)NC(=O)Nc1nc(C)nc(OC)n1	inactive	–
COc1cc(OC)nc(NC(=O)NS(=O)(=O)c2ncccc2C(=O)N(C)C)n1	inactive	–
CC(C)(OO)c1ccccc1	inactive	–
Cn1sc(Cl)cc1=O	–	29.5 µM (active)
O=C(Nc1ccc2[nH]ccc2c1)c1cc2cc(F)ccc2n1Cc1cccc(F)c1	–	14 µM (active)
CCOP(=S)(OCC)Oc1ccc(S(C)=O)cc1 (stereo not given)	inactive	–
C=C(C)C(=O)[O][Sn]([CH2]CCC)([CH2]CCC)[CH2]CCC	–	0.148 µM (active)
Cc1ccccc1N	inactive	–
NC(=S)Nc1ccccc1	inactive	–
CC(C)(C)CC(C)(C)c1ccc(O)cc1	–	9.26 µM (active)
O=C(O)CCC(F)(C(F)(F)F)C(F)(F)F	inactive	–
BrCCBr	inactive	–
CCCCCCCCc1ccc(O)cc1	–	30.8 µM (active)
O=C1C2(Cl)C3(Cl)C4(Cl)C(Cl)(Cl)C5(Cl)C3(Cl)C1(Cl)C5(Cl)C24Cl (stereo not given)	–	10.6 µM (active)
COC(=O)Cc1ccccc1	inactive	–

Compound	outcome	AC50
CC(C)CCCCCCOC(=O)c1ccccc1C(=O)OCCCCCCC(C)C	inactive	–
COc1cc(-c2ccc(N)c(OC)c2)ccc1N	inactive	19.2 µM (active)
CN(C)N=O	inactive	–
Nc1ccc(-c2ccc(N)c(Cl)c2)cc1Cl	inactive	–
COP(=S)(OC)Oc1c(Cl)cc(C)cc1Cl	inactive	–
Nc1cccc2ccccc12	inactive	–
COP(=S)(OC)Oc1cc(Cl)c(Cl)cc1Cl	inactive	–
NC(=O)O	inactive	–
CCSC(C)CC1CC(=O)C(C(CC)=NOC/C=C/Cl)=C(O)C1 (stereo not given)	inactive	–
C(=NC1CCCCC1)=NC1CCCCC1	–	20 µM (active)
CCOC(=O)/C=C(C)/C=C/C[C@@H](C)CCCC(C)C	–	15.5 µM (active)
C[C@@H]1C[C@@H]([C@H](O)CC2CC(=O)NC(=O)C2)C(=O)[C@@H](C)C1	–	4.48 µM (active)
ClCC(Cl)CCl	inactive	–
CCCCCCCCC(=O)NCc1ccc(O)c(OC)c1	inactive	–
CCOP(=S)(OCC)SCSP(=S)(OCC)OCC	–	2.72 µM (active)
COP(=S)(OC)Oc1ccc(Sc2ccc(OP(=S)(OC)OC)cc2)cc1	–	20 µM (active)
CCNc1nc(NC(C)(C)C)nc(SC)n1	inactive	–
Oc1ccc(-c2ccccc2)cc1	inactive	–
CCCCC(CC)CO[N+](=O)[O-] (stereo not given)	inactive	–
